# Data taken from PubChem BioAssay (EPA / NIEHS).
# Results filed as inconclusive are left out. Active and inactive are the calls of the source. Rule for the calls: active = hit-call score of the fitted dose curve at least 0.9, where 1 is the maximum; inconclusive = response in the unintended direction; inactive = score below 0.9.
# Read-out: organic anion transporter (SLCO1B1), SLCO1B1 (gene 10599)
# Experiment: CLD_SLCO1B1_24hr: CellzDirect (CLD) Gene Expression Assay for organic anion transporter (SLCO1B1) at 24 hours (AID 2283690)
# Procedure: CLD_24hr is a cell-based, multiplexed-readout assay that uses hepatocyte, a human liver primary cell, with measurements taken at 24 hours after chemical dosing in a 96-well plate.CLD_SLCO1B1_24hr is one of 16 assay component(s) measured or calculated from the CLD_24hr assay. It is designed to make measurements of mRNA induction, a form of inducible reporter, as detected with chemiluminescence signals by Quantitative Nuclease Protection Assay (qNPA) technology.Data from the assay component CLD_SLCO1B1_24hr was analyzed at the endpoint, CLD_SLCO1B1_24hr, in the positive analysis fitting direction relative to DMSO as the negative control and baseline of activity. Using a type of inducible reporter, gain-of-signal activity can be used to understand changes in the reporter gene as they relate to the gene SLCO1B1. Furthermore, this assay endpoint can be referred to as a primary readout. To generalize the intended target to other relatable targets, this assay endpoint is annotated to the transporter intended target family, where subfamily is organic anion transporter.
# Human hepatocyte cultures were treated daily for two consecutive days with fresh dosing solutions containing appropriate concentrations of the 320 ToxCast chemicals (chemical identities were blinded to CellzDirect and other ToxCast collaborators), vehicle control (0.2% DMSO), and positive control inducers as summarized in Table 1. Due to the large number of treatment groups and chemicals examined, the ToxCast chemicals were divided into two groups (spanning two independent cultures of hepatocytes from separate donor preparations (Hu778: ToxCast plates 1 and 2; Hu776: ToxCast plates 3 and 4). Each preparation of human hepatocyte cultures was treated with respective vehicle control, medium only control, set of six positive controls/reference chemicals for the five hepatic receptor pathways, and a subset of eight of the ToxCast chemicals (indoxacarb, pyrithiobac-sodium, norflurazon, cyhalofop-butyl, methomyl, thiram, acetochlor, and propiconazole). These replicate data, coupled with internal replicates designed within the blinded ToxCast chemical library, provided additional data to evaluate interindividual differences between hepatocyte preparations and their potential impact on chemical profiles.Cell morphology and integrity were evaluated using phase-contrast microscopy as an indicator of hepatocyte cell health (Tyson & Green, 1987). Cultures for each treatment group (i.e., media, vehicle [0.2% DMSO], positive control inducers [multiple concentrations], and the ToxCast chemicals [multiple concentrations]) were observed and cell morphology was assessed relative to vehicle control cultures at each harvest time point (0, 6, 24, or 48 h). […] Images were evaluated at the conclusion of the study to assess changes in cell integrity and account for the effects of chemical exposure on uncharacteristic changes in concentration-dependent gene expression profiles. The results from these determinations of apparent cytotoxicity were annotated (yes/no) alongside the corresponding qNPA data for reference.At the conclusion of each treatment period, hepatocyte cultures (96-well) were washed with 1 volume of HBSS, lysed by addition of 25 ul ArrayPlate lysis buffer (HTG, Tucson, AZ), and 70 ul/well of Denaturation Oil, denatured by incubation at 95C for 10 min, and frozen at approximately -70C until analysis by nuclease protection assay (qNPA) (Roberts et al., 2007). For qNPA analysis, cell lysates were thawed at 50C for approximately 30 min, qNPA probes were added, and samples were incubated at 95C for 10 min to begin the detection process by denaturing the target RNA, dissociating the duplexes and secondary structure hybridization. At the conclusion of the hybridization period, S1 nuclease reagent was added to each sample to digest all nonprotected nucleotides at 50C for 60-90 min. […]
row,Structure (SMILES),outcome
1,CCCN(CCC)C(=O)SCC,inactive
2,CCNc1nc(N)nc(Cl)n1,inactive
3,COCCO,inactive
4,CCCCCCC(C)OC(=O)COc1nc(F)c(Cl)c(N)c1Cl (stereo not drawn),inactive
5,CCC(O)=C1C(=O)CC(C(=O)O)CC1=O (stereo not drawn),inactive
6,CCOC(=O)C(C)Oc1ccc(Oc2nc3ccc(Cl)cc3o2)cc1 (stereo not drawn),inactive
7,O=C(Nc1ccc([N+](=O)[O-])cc1Cl)c1cc(Cl)ccc1O,inactive
8,C#CCOC(=O)[C@@H](C)Oc1ccc(Oc2ncc(Cl)cc2F)cc1,inactive
9,c1ccc(Nc2ccccc2)cc1,inactive
10,CCOC(=O)[C@H](C)Oc1ccc(Oc2nc3ccc(Cl)cc3o2)cc1,inactive
11,CCC(C)OC(=O)N1CCCCC1CCO (stereo not drawn),inactive
12,CC1(C)C(C=C(Cl)Cl)C1C(=O)OCc1cccc(Oc2ccccc2)c1 (stereo not drawn),inactive
13,CCCCOC(=O)[C@@H](C)Oc1ccc(Oc2ccc(C(F)(F)F)cn2)cc1,inactive
14,COC(=O)c1cccc(C)c1S(=O)(=O)NC(=O)Nc1nc(OCC(F)(F)F)nc(N(C)C)n1,inactive
15,CCSC(=O)N(CC(C)C)CC(C)C,inactive
16,CCCCC(CC)COC(=O)c1ccccc1C(=O)O (stereo not drawn),inactive
17,CCCOC(=O)NCCCN(C)C,inactive
18,COC(=O)c1ccc(I)cc1S(=O)(=O)NC(=O)Nc1nc(C)nc(OC)n1,inactive
